The record followed here is PubChem BioAssay (NCATS).

For test [1], the system named is ICS. The test can be described thus: qHTS profiling for inhibitors of Plasmodium falciparum proliferation (AID 504749). Note: potency is the fitted concentration of half-maximal effect. The following applies: P. falciparum in erythrocytes, SYBR Green DNA, 72 h; series mostly up to 28.7 µM. The essentials:
(§1)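 Infected RBCs, 0.3% parasitemia/2.5% Hct final; cpd 72 h, 37 C, 5% CO2; lysis buffer with saponin/triton/SYBR Green I, o/n RT dark; FI 485/535; norm. to artemisinin (0.29 uM) and DMSO.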

The test system of test [2] is JCK. Described as above. The following applies: P. falciparum in erythrocytes, SYBR Green DNA, 72 h; series mostly up to 28.7 µM. The essentials:
as §1

The test system of test [3] is N140. Described as above. The settings on record: P. falciparum in erythrocytes, SYBR Green DNA, 72 h; series mostly up to 28.7 µM. The essentials: as §1
Test [4] has as its system P93_24. The test is described as above. The following applies: P. falciparum in erythrocytes, SYBR Green DNA, 72 h; series mostly up to 28.7 µM. The essentials: as §1
The subject of test [5] is P94_40. Described as above. The following applies: P. falciparum in erythrocytes, SYBR Green DNA, 72 h; series mostly up to 28.7 µM. The essentials:
as §1

Test [6] concerns PAD. The description is as above. The following applies: P. falciparum in erythrocytes, SYBR Green DNA, 72 h; series mostly up to 28.7 µM. The essentials:
as §1

For test [7], the system named is PC15. Described as above. The following applies: P. falciparum in erythrocytes, SYBR Green DNA, 72 h; series mostly up to 28.7 µM. Put shortly:
as §1

The test system of test [8] is PC26. Described as above. The following applies: P. falciparum in erythrocytes, SYBR Green DNA, 72 h; series mostly up to 28.7 µM. Put shortly: as §1
Test [9] concerns PC49. Described as above. The settings on record: P. falciparum in erythrocytes, SYBR Green DNA, 72 h; series mostly up to 28.7 µM. The essentials:
as §1

Test [10] deals with SC27B. The description is as above. The following applies: P. falciparum in erythrocytes, SYBR Green DNA, 72 h; series mostly up to 28.7 µM. The essentials:
as §1

The test system of test [11] is TAB109. The description is as above. The settings on record: P. falciparum in erythrocytes, SYBR Green DNA, 72 h; series mostly up to 28.7 µM. Put shortly: as §1
Test [12] has as its system TAB113. The test is described as above. The following applies: P. falciparum in erythrocytes, SYBR Green DNA, 72 h; series mostly up to 28.7 µM. Put shortly:
as §1

Test [13] relates to TAB165. Described as above. The following applies: P. falciparum in erythrocytes, SYBR Green DNA, 72 h; series mostly up to 28.7 µM. Put shortly: as §1
The subject of test [14] is W2. The description is as above. The settings on record: P. falciparum in erythrocytes, SYBR Green DNA, 72 h; series mostly up to 28.7 µM. The essentials:
as §1

Test [15] has as its system KB-3-1. The test can be described thus: Cytotoxic Profiling of Annotated Libraries Using Quantitative High-Throughput Screening (AID 1296008). Note: % is set by controls: 0 for no effect and ±100 for the full control effect. The settings on record: Five cell lines viability, CellTiter-Glo ATP luminescence, 48-72 h; max response: hits give low values. The essentials:
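Cytotoxicity was measured as CellTiter-Glo ATP luminescence, read after 10 min at room temperature. Compound treatment of the cells lasted 48 or 72 hr at 37 degrees Celsius in a qHTS format.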
For orientation: In ATP-based viability assays light output follows the ATP content of the culture.

Records with an inconclusive call do not appear. Values without a mark were called inactive. Calls of active or inactive are those of the source. Calls come from the whole dose curve; as a rule, active = well fitted inhibition curve with a large enough effect; inconclusive = small, poorly fitted or top-dose-only effect; inactive = flat fitted curve, though single readings scatter.
Note: nearly all actives have a fitted effect of over 60% in size.

For the compound `CCOC(=S)SSC(=S)OCC`, the Potency entry in test [1], in [2], in [3], in [4], in [5] and in [6] was “inactive” each time. Besides, the Potency entry in test [7], in test [8], in test [9], in test [10], in test [11] and in test [12] was “inactive” each time. For the same compound, the Potency entry in [13] and in test [14] was “inactive” in each case. The max response in test [15] is 4.67%.

For the compound `CS(=O)(=O)OCC(O)C(O)COS(C)(=O)=O` (stereo not drawn), the Potency entry in test [1], in [2], in [3], in test [4], in test [5] and in [6] was “inactive” in each case. Also, the Potency entry in test [7], in test [8], in test [9], in test [10], in test [11] and in [12] was “inactive” each time. The Potency result in [13] is “inactive”. In addition, the max response in [15] was -18.1%.

Consider `O=C1c2ccccc2C(=O)C1c1ccc(F)cc1`, for which the Potency entry in [1], in test [2], in test [3], in test [4], in test [5] and in test [6] was “inactive” each time. Besides, the Potency entry in [7], in test [8], in test [9], in test [10], in [11] and in [12] was “inactive” in each case. In test [13], the Potency result was “inactive”. In test [15], the max response is -8.05%.

As to `CCOC(=O)c1c[nH]c2cc(OCC(C)C)c(OCC(C)C)cc2c1=O`, the Potency in test [1] was 79.4 nM (active); in test [2], 282 nM (active); in test [3], 141 nM (active); in test [4], 141 nM (active); in test [5], 126 nM (active); in test [6], 158 nM (active). The Potency was 112 nM (active) in test [7]; 120 nM (active) in [8]; 141 nM (active) in test [9]; 100 nM (active) in test [10]; 89.1 nM (active) in test [11]; 112 nM (active) in [12]. For the same compound, the Potency in [13] is 70.8 nM (active); in [14], 53.6 nM (active). In test [15], the max response is 5.44%.

For the compound `CC(C)CCCC(C)NC(C)C` (stereo not drawn), the Potency entry in test [1], in test [2], in test [3], in [4], in [5] and in test [6] was “inactive” each time. Besides, the Potency entry in [7], in test [8], in test [9], in test [10], in test [11] and in test [12] was “inactive” in each case. In addition, the Potency result in [13] and in test [14] was “inactive” in each case. In test [15], the max response was 0.846%.

For `NC(=O)[C@@H]1CCCN1C(=O)[C@H](Cc1cnc[nH]1)NC(=O)[C@@H]1CCC(=O)N1`, the Potency entry in test [1], in test [2], in test [3], in test [4], in test [5] and in [6] was “inactive” in each case. Moreover, the Potency entry in test [7], in [8], in test [9], in [10], in test [11] and in [12] was “inactive” each time. The Potency entry in test [13] and in test [14] was “inactive” throughout. In addition, the max response in test [15] was 0.162%.
